These results are taken from PubChem BioAssay (NCI).

“And” between values parts separate entries of the source, which are not always exact repeats. Equal entries are not always repeated. The panel holds about 83,000 compounds, 20% with a hit somewhere; the sample as a whole holds those more often.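 Single-dose data. Exposure time 48 hours. Values below 10 considered active.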 The source made the active and inactive calls.

The test system of this assay is HL-60(TB) leukemia. As to the kind of experiment: NCI-60 one-dose screen, 48 h (100 = growth as untreated, 0 = no growth, -100 = all killed). As to conditions: 10 µM unless noted.
For the compound `O=C(Nc1cccc(Cl)c1)Nc1cccc(Cn2c(=O)[nH]c3ccc(Oc4ncccn4)cc3c2=O)c1`, the growth was 45.3% (inactive).
Turning to `CC1(C(=O)O)NC(C(=O)O)Cc2c1[nH]c1ccccc21` (stereo not given), the growth is 99.8% (inactive).
Next, `CCOC(=O)c1[nH]c(C)c(C(=O)OCc2ccccc2C#N)c1C`: 86.6% (inactive).
Next, `O=C(N/N=C/c1cccc2ccccc12)C1CC1`: 71.3% (inactive) and 95.7% (inactive); `O=C1c2ccc3c4ccc5c6c(ccc(c7ccc(c2c37)C(=O)N1CCC[P+](c1ccccc1)(c1ccccc1)c1ccccc1)c64)C(=O)N(CCC[P+](c1ccccc1)(c1ccccc1)c1ccccc1)C5=O`: 54.6% (inactive).
For `COc1ccc([N+](=O)[O-])cc1OC`, the growth is 85.5% (inactive) and 99.2% (inactive).
Next, `CSc1nc2c(c(=O)[nH]1)N=C1c3ccccc3C(=O)C1C(c1ccccc1)N2` (stereo not given): -34.8% (active).
Next, `O=C(CO)C(O)C(O)C(O)C(O)CO` (stereo not given): 101% (inactive) and 102% (inactive); `N#CC1=C(c2ccc(Br)cc2)NC(SCC(=O)c2ccc(Br)cc2)NC1=O` (stereo not given): 96% (inactive); `CCOC(=O)C(=Cc1cccc(Cl)c1)C(=O)OCC`: -2% (active).
Next, `CC(C)Sc1nc(NN)c(C#N)c(-c2ccccc2)n1`: 98.8% (inactive); `C=C1C(=O)O[C@H]2[C@H]1CC/C(COC(=O)C(=O)c1cn(C)c3ccc(Cl)cc13)=C\CC[C@@]1(C)O[C@@H]21`: -35.1% (active); `O=C(O)COCC(=O)O`: 102% (inactive).
Regarding `COc1cc(-c2cc(=O)oc3cc(O)ccc23)c(OC)c2c1OCO2`, the growth was 103% (inactive).
Next, `C=CCN(/C=C/CN(CC=C)CC=C)CC=C`: 102% (inactive); `CCc1c(C(=O)N[C@@H]2c3cc(Cl)ccc3CC[C@@H]2O)[nH]c(C)c1C(C)=O`: 103% (inactive); `COC(=O)/C=C1\S/C(=N\NS(=O)(=O)c2ccc(C)cc2)N(c2ccccc2)C1=O`: 105% (inactive).
With `COC(=O)c1n[nH]c2ccc3nc(-c4cn[nH]c4C(F)(F)F)c4c(c3c12)CCCC4`, the growth was 70% (inactive).
Next, `Cc1nc2sc(C(=O)Nc3ccccc3)c(N)c2cc1C(=O)c1ccccc1`: 21.8% (inactive); `Clc1ccc(-c2ccc(CNCC3CCNCC3)o2)c(-c2ccccc2)c1`: -62.3% (active); `COc1ccc(Nc2nnc(-c3ccc(OC)c(OC)c3)o2)cc1`: 84.2% (inactive).
Next, `COc1cc(C(=O)N/N=C/c2cccc([N+](=O)[O-])c2)cc(OC)c1OC`: 41.3% (inactive); `COc1cc(CNC(=O)CCCC/C=C/C(C)C)ccc1OCc1nnc(Nc2ccccc2F)o1`: 89.7% (inactive).
Next, `Cc1nc2cc(NC(=O)CN3CCN(CCN4C(=O)c5cccc6cccc(c56)C4=O)CC3)ccc2s1`: 63.9% (inactive).
With `C#CCOc1cccc(Nc2ncnc3c(NC(=O)C=C)cccc23)c1`, the growth is -4.75% (active).
Consider `O=C(Nc1ccc(Cl)cc1)c1cc(-c2ccc(F)cc2)c2sc(=O)[nH]c2n1`, for which the growth is -30.6% (active).
As for `CO[C@H](C(=O)[C@@H](O)[C@@H](C)O)[C@@H]1Cc2cc3cc(OC4CC(OC5CC(O)C(O)C(C)O5)C(O)C(C)O4)c(C)c(O)c3c(O)c2C(=O)[C@H]1OC1CC(OC2CC(OC3CC(C)(O)C(O)C(C)O3)C(O)C(C)O2)C(O)C(C)O1` (stereo not given in full), the growth was 3.88% (active).
For `N=C(N)c1ccc(-c2ccc(-c3cncc4ccccc34)s2)cc1F`, the growth was -45.5% (active).
Next, `O=C1/C(=C/c2ccc(Cl)cc2)COc2ccc(O)c(O)c21`: -11.7% (active); `CC/C(=C(/c1ccc(Cl)cc1)c1ccc(OCCN2CCCC2)cc1)c1ccc(OC)cc1`: 65.1% (inactive).
Take `C/C(=N\N=C(/C)c1cccc([N+](=O)[O-])c1)c1cccc([N+](=O)[O-])c1`: the growth was 125% (inactive).
On to `CCOC(=O)c1ccncc1`, for which the growth was 97.3% (inactive).
Next, `COc1cccc(C2C(C#N)=C(N)Oc3cc(N)ccc32)c1` (stereo not given): -19% (active); `O/N=C/c1ccc(O)cc1O`: 96.9% (inactive); `COc1cc(-c2nccc3cc4c(cc23)OCO4)cc(OC)c1OC`: 5.43% (active) and 9.65% (active).
Next, `Cc1ccc(Nc2nnc(-c3cc(-c4ccncc4)n(-c4ccccc4)n3)s2)cc1`: 66.3% (inactive); `Nc1nc2c(nnn2C2CC(O)C(CO)O2)c(=O)[nH]1` (stereo not given): 28.4% (inactive).
Next, `N#CC1=C(N)Oc2cc(N)ccc2C1c1ccc(F)cc1` (stereo not given): 88.9% (inactive); `Oc1c(Cl)cc(Cl)c2cccnc12`: 56.4% (inactive) and 5.89% (active); `Cc1ccc(NCCN(C)CC(C)O)c2c(=O)c3ccc(Cl)cc3sc12` (stereo not given): 9.65% (active).
